In PubChem BioAssay AID2013 (Sanford-Burnham Center for Chemical Genomics, 2009):
Out of some 290,000 compounds screened, about 370 (0.13%) were called active.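 Rule for the calls: active = spots per cell inhibited over 60%, with over 100 cells counted and total cytoplasm intensity under 500,000; inconclusive = wells with under 100 cells, flagged as likely toxic; inactive = the rest.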 This excerpt belongs to a sample that is enriched for actives. Measured potencies and affinities stand elsewhere.

target: G-protein coupled receptor 55 (Homo sapiens) (UniProt Q9Y2T6); test: GPR55 antagonists blocking LPI-driven arrestin recruitment, primary screen, imaging, U2OS, beta-arrestin-GFP, LPI agonist (AID 2013); settings: U2OS GPR55 beta-arrestin-GFP translocation imaging, LPI antagonism; at 10 µM; active compounds read high;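 note: U2OS cells stably carrying GPR55 and arrestin-GFP stimulated by 5 µM LPI near EC80; imaged beta-arrestin-GFP aggregate spots per cell after agonist stimulation; plate controls were LPI-stimulated DMSO wells for no effect and DMSO wells without LPI for full effect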
Sequence (Q9Y2T6 whole entry, looked up): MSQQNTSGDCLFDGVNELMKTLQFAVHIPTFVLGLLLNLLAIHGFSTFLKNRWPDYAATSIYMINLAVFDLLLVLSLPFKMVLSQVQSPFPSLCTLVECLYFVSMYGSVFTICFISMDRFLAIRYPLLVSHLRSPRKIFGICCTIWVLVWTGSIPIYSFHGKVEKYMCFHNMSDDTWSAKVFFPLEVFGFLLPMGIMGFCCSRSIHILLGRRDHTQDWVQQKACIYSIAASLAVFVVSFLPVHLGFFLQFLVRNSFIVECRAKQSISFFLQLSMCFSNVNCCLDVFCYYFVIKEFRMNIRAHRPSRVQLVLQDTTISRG

Structure (SMILES) | inhibition
COCCNC(=O)c1cc2c(s1)-c1ccc(Cl)cc1SC2 | -8.6% (inactive)
Oc1ccccc1C1=NN(c2ccccc2)C(c2ccc(F)cc2)C1 (configuration not stated) | -10.6% (inactive)
Cc1ccc(/C=C/C(=O)O)cc1S(=O)(=O)N1CCCc2ccccc21 | 9.5% (inactive)
COc1cc2nc(SCC(N)=O)n(CCC3=CCCCC3)c(=O)c2cc1OC | -6.5% (inactive)
O=C(CC(=O)NCc1ccc(Cl)cc1)NCc1ccc(Cl)cc1 | 1.9% (inactive)
CCn1c(Cn2nnc(-c3ccccc3)n2)nnc1SCC(=O)Nc1ccccc1 | -10.2% (inactive)
Cc1cc(=O)oc2cc(OCC(=O)N3CCN(c4ccccc4)CC3)c(Cl)cc12 | 6.4% (inactive)
Cc1nn2c(N3CCOCC3)cc(C(C)(C)C)nc2c1-c1ccc(Cl)cc1 | -7.5% (inactive)
CCC(C)NC(=O)C(Sc1ccccc1)c1ccccc1 (configuration not stated) | -0.3% (inactive)
C=CCN1C=CC(=C/C=C(/C#N)C(=O)OCC)C=C1 | 4.5% (inactive)
CCN(C(=O)CSc1nc(-c2ccccc2)c(-c2ccccc2)[nH]1)C1CCS(=O)(=O)C1 (configuration not stated) | 15.5% (inactive)
C/C(=C\c1ccccc1)C(=O)NCCCn1ccnc1 | 9.4% (inactive)
C/C(=N/NC(=O)CNC(=O)c1cccnc1)c1cccc([N+](=O)[O-])c1 | -4.3% (inactive)
O=C(c1ccco1)N(CCCN1CCOCC1)c1nc(-c2ccc(F)cc2)cs1 | 28.3% (inactive)
O=C(NCc1ccco1)C1(c2ccc(Br)cc2)CCCC1 | 1.4% (inactive)
Cc1ccc(C)c(NC(=S)N2CCC(NC(=O)c3ccccc3)CC2)c1 | 2.1% (inactive)
O=C(Nc1ccc(F)cc1)c1ccccc1Oc1ccc(C(F)(F)F)cc1[N+](=O)[O-] | 24.3% (inactive)
CCn1c(=N)c(C(=O)OC)cc2c(=O)n3ccccc3nc21 | -3.4% (inactive)
O=[N+]([O-])c1c(Nc2cccc(O)c2)cc(Cl)c2nonc12 | 77.1% (active)
S=c1[nH]nc(CCc2ccc(Cl)cc2)o1 | 9.7% (inactive)
COc1ccc2c(c1)NC(c1ccc(N(C)C)cc1)c1cccn1-2 (configuration not stated) | 67% (active)
CN1CCN(C(=O)c2cnn(-c3ccccc3)c2NC(=O)c2ccccc2Br)CC1 | 2.7% (inactive)
COc1ccc(C2c3ccc(O)cc3Oc3ncn4nc(-c5ccccn5)nc4c32)cc1OC (configuration not stated) | 14.6% (inactive)

Structure (SMILES) | inhibition
O=S1(=O)Cc2cc3ccccc3cc2C1 | 16.4% (inactive)
CC(=O)NC1=NN(C(C)=O)C2(S1)C(=O)N(C(C)=O)c1ccc(C)cc12 (configuration not stated) | 7.7% (inactive)
CC(C)CCNC(=O)C1CC(=O)N(CCc2ccccc2)C1 (configuration not stated) | 3.2% (inactive)
CCn1c(SCC(N)=O)nc2c1c(=O)n(C)c(=O)n2C | -11% (inactive)
Cc1ccc(CNc2nc(C)cs2)cc1 | 4.7% (inactive)
O=C(COc1ccc([N+](=O)[O-])cc1)Nc1ccccc1N1CCCC1 | 7.8% (inactive)
C=CCNC(=O)c1ccc([N+](=O)[O-])c(Cl)c1 | -0.3% (inactive)
O=C(Nc1ccccc1O)c1ccc2c(c1)C(=O)N(Cc1ccco1)C2=O | 1.9% (inactive)
O=C(CC12CC3CC(CC(C3)C1)C2)NC(Cc1ccccc1)C(=O)O (configuration not stated) | 10.7% (inactive)
CC1CC(N(C(=O)c2ccco2)c2ccccc2)c2ccccc2N1 (configuration not stated) | 10.3% (inactive)
COc1ccc(NC(=O)CCCn2c(=O)[nH]c3ccccc3c2=O)cc1 | 27.9% (inactive)
C=CCn1c(SCC(=O)Nc2ccc(F)cc2F)nc2c([nH]c3ccccc32)c1=O | -3.4% (inactive)
COc1ccccc1C(c1nnnn1Cc1ccco1)N1CCN(c2cccc(C)c2C)CC1 (configuration not stated) | 15.4% (inactive)
O=C1CC(SC(=Nc2ccccc2)Nc2ccccc2)C(=O)N1c1ccc(Cl)c(Cl)c1 (configuration not stated) | 72.2% (active)
COC(=O)C1=C(C)N(Cc2ccccc2)C(=O)/C1=C\c1ccco1 | 2.2% (inactive)
CN(C)CCN(Cc1ccccc1)c1nccc(N(C)C)c1C#N | 7.4% (inactive)
Cc1c(NC(=O)CN2C(=O)NC(CCc3ccccc3)C2=O)c(=O)n(-c2ccccc2)n1C (configuration not stated) | 13.9% (inactive)
CCN1CCCC1CN(Cc1cc2cc(OC)ccc2[nH]c1=O)C(=O)NCc1ccccc1 (configuration not stated) | 11.3% (inactive)
COCc1nnc(NC(=O)C2CC(=O)N(C3CCCC3)C2)s1 (configuration not stated) | 8.2% (inactive)
Fc1ccc2[nH]c3c(N4CCN(c5ccccc5)CC4)ncnc3c2c1 | -5.9% (inactive)
O=C(NCCNC(=O)c1cc(Cl)ccc1Cl)c1ccccn1 | 3.4% (inactive)
CC(=O)Nc1nc(-c2ccc(Cl)cc2)ns1 | 9.6% (inactive)
Cn1c(=O)n(C/C=C/c2ccccc2)c(=O)c2c1nc1n2CCCN1Cc1ccccc1 | 12.5% (inactive)

Structure (SMILES) | inhibition
CC(C)(C)c1csc(NC(=O)CSc2nc3ccccc3c(=O)[nH]2)n1 | -12.6% (inactive)
CC(=O)Nc1ccc(NC(=O)C(Sc2ccccc2)c2ccccc2)cc1 (configuration not stated) | -1.5% (inactive)
O=C1CC(C(=O)O)(c2ccccc2)c2cccc(F)c21 (configuration not stated) | -1.7% (inactive)
CN(C1CCCCC1)S(=O)(=O)c1ccc(NC(=O)C2CCCCC2)cc1 | 0.9% (inactive)
c1cc2c3c(cccc3c1)C(N1CCCCC1)=N2 | 3.4% (inactive)
Cc1ccc(N/N=C(\C#N)C(=N)N2CCOCC2)cc1 | 86.4% (active)
COc1ccc2cc(C(=O)N/N=C/c3sc4ccccc4c3O)ccc2c1 | 4.9% (inactive)
COc1ccc([N+](=O)[O-])cc1N(CC(=O)NCCC1=CCCCC1)S(C)(=O)=O | 0.4% (inactive)
CC(=O)c1c(O)cc(O)cc1CC(=O)O | 14.6% (inactive)
CC(C)(C)n1nnnc1C(c1cccnc1)N(Cc1ccccc1)Cc1cccs1 (configuration not stated) | 59.7% (inactive)
COc1cccc(NC(=O)C23CCC(C)(C(=O)O2)C3(C)C)c1 (configuration not stated) | -7.9% (inactive)
CC(=O)C1=C(C)NC(SCC(=O)c2ccc(C)cc2)=C(C#N)C1c1ccco1 (configuration not stated) | 82.9% (active)
COC(=O)C1=C(C)N(Cc2ccc(OC)cc2)C(=O)/C1=C\c1ccco1 | 0.4% (inactive)
CCCCCCOC(=O)c1ccc(NC(=O)c2cc(OC)c(OC)c(OC)c2Br)cc1 | -0.3% (inactive)
CCc1oc(C(=O)O)cc1COC | 3.5% (inactive)
CC(C)N1CCC(N2CCN(Cc3ccc(-c4ccc(Cl)cc4)o3)CC2CCO)CC1 (configuration not stated) | 0.6% (inactive)
CCOC(=O)C1CCCN(C(=O)C2CCC(CNS(=O)(=O)c3ccc(NC(C)=O)cc3)CC2)C1 (configuration not stated) | -10.7% (inactive)
O=C(O)CN1C(=O)/C(=C/c2ccc(SCc3ccccc3)o2)SC1=S | 4.7% (inactive)
O=C1NCC(c2ccccc2)C1C(=O)N/N=C/c1ccc(Cl)s1 (configuration not stated) | 5.1% (inactive)
COc1ccc(-n2cc3c(-c4cccc(Br)c4)nnc(C)c3n2)cc1 | 45.1% (inactive)
Cc1ccc(-c2ccc(/C=C3\SC(N4CCOCC4)=NC3=O)o2)cc1 | 16.2% (inactive)
N=c1c2c(ncn1Cc1ccco1)Oc1ccc3ccccc3c1C2c1ccccc1 (configuration not stated) | 17.8% (inactive)
CC(C(=O)Nc1cccnc1)n1cc([N+](=O)[O-])cn1 (configuration not stated) | 9.4% (inactive)

Structure (SMILES) | inhibition
COc1cc(/C=N/NC(=O)c2cccc3ccccc23)cc(OC)c1O | 16.9% (inactive)
O=C1NN(c2ccccc2)C(=O)/C1=C\c1ccccc1OCC(=O)N1CCOCC1 | 4.6% (inactive)
Cc1ccc(N2C(=O)CSC23C(=O)Nc2ccccc23)cc1 (configuration not stated) | 17.5% (inactive)
C=CCn1c(SCC(=O)NC(=O)c2cccn2C)nc2ccccc2c1=O | 4.4% (inactive)
Nn1c(COc2cccc(Cl)c2)nc2ccccc2c1=O | -10.2% (inactive)
Cc1c(Br)cc(C(=O)NCCCN2CCOCC2)c(C)c1C | -19.3% (inactive)
CCOC(=O)N1CCN(Cc2nc3c(c(=O)n(C)c(=O)n3C)n2CCC(C)C)CC1 | -1.3% (inactive)
CCOC(=O)c1c(C)oc2ccc(O)cc12 | 3.1% (inactive)
Cn1c(N)c(C(=O)COC(=O)CCC2CCCCC2)c(=O)n(C)c1=O | 8.4% (inactive)
C=CCN1C(=O)N/C(=C/c2ccc(C)o2)C1=O | 6.7% (inactive)
CCCNC(=O)C(Sc1ccccc1)c1ccccc1 (configuration not stated) | 8.1% (inactive)
Cc1cc(C(F)(F)F)nc(-n2cc(-c3ccccc3)nn2)n1 | 7.4% (inactive)
COc1ccc(N2C(=O)CCC2=O)c(OC)c1 | 1.4% (inactive)
COC(=O)C1=C(C)N(Cc2ccccc2)C(=O)N[C@H]1c1ccccc1 | 58% (inactive)
CCOc1ccc(N(CC(=O)Nc2ccc(C)c(F)c2)C2=NC3CS(=O)(=O)CC3S2)cc1 (configuration not stated) | 2.9% (inactive)
Cc1ccc(Cn2c(=N)n(CC(=O)c3ccc([N+](=O)[O-])cc3)c3ccccc32)cc1 | 44.2% (inactive)
CCN1C(=O)C(O)(CC(=O)c2ccccn2)c2ccccc21 (configuration not stated) | 12% (inactive)
CCn1cnc2sc(C(=O)Oc3cccc(C)c3)c(C)c2c1=O | -14% (inactive)
Cc1ccc(-c2n[nH]c(=S)c3ccccc23)cc1 | 10.4% (inactive)
COC(=O)C1=C(C)N(Cc2ccccc2)C(=NCCCCO)N[C@H]1c1ccccc1 | -6.4% (inactive)
CCN1CCN(CCNC(=O)c2ccc3c(c2)N(Cc2ccc(F)cc2)C(=O)/C(=C/c2ccccc2)S3)CC1 | 70.3% (active)
CCn1cc(CN2CCC(C(=O)Nc3ccc(Oc4ccccc4)nc3)CC2)cn1 | 17% (inactive)
COc1ccc(C(=O)NC(C)Cc2cnccn2)cc1OC1CCN(C(C)C)CC1 (configuration not stated) | 18.7% (inactive)
